# Measurements published in PubChem BioAssay AID504467 (National Center for Advancing Translational Sciences (NCATS), 2011).
# Hit rate of the full screen: of about 330,000 compounds, about 7,700 (2.3%) were called active. Not shown: some 26% with an inconclusive outcome. The call rests on the fitted dose curve; in most records, active means well fitted inhibition curve with a large enough effect; inconclusive means small, poorly fitted or top-dose-only effect, or effect the other way; inactive means flat fitted curve, though single readings scatter. The entries come from a sample that favours actives as a whole. A call without a number means that no potency is given here.
# Assay: qHTS screen for small molecules that inhibit ELG1-dependent DNA repair in human embryonic kidney (HEK293T) cells expressing luciferase-tagged ELG1; further: nearly all actives have a fitted effect of over 55% in size
# Details: HEK293T ELG1-luciferase reporter, luminescence, 16 h, DNA damage induced by 5-fluorouridine; series mostly up to 46.1 µM
# In short: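 Step one: seed 2,000 cells per well. Step two: pin-transfer compound or DMSO alongside 5-fluorouridine. Step three: incubate 16 hr, 37 °C, 5% CO2. Step four: add ONE-Glo, wait 30 min, read luminescence.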
# Potency means the concentration at half of the fitted maximal effect.
row,SMILES,Potency
1,O=C(C1CCN(C2CCN(Cc3ccc4cc(F)ccc4n3)CC2)CC1)N1CCCC1,13 µM (active)
2,COc1ccccc1NC(=O)C1=C(C)Nc2nc3ccccc3n2C1c1cccs1 (stereo not drawn),9.2 µM (active)
3,COc1ccc(NC(=O)c2cc3nc(-c4ccccc4)cc(C)n3n2)cc1OC,10.3 µM (active)
4,Cc1cc(C(=O)OC(C)C(=O)Nc2cccc(S(=O)(=O)N3CCOCC3)c2)c(C)o1 (stereo not drawn),inactive
5,NCCN1CCN2C(=O)CN(C(=O)c3ccccc3)CC12 (stereo not drawn),inactive
6,CCN(CC(=O)NC(C)C)C(=O)c1cc(S(=O)(=O)N2CCCCC2)ccc1N1CCCCC1,inactive
7,COc1ccc(NC(=O)CN(C)CC(=O)Nc2cccc(C(F)(F)F)c2)cc1,inactive
8,COc1ccc(C(=O)NC2CC(C)(C)Cc3c2cnn3-c2ccccc2C)o1 (stereo not drawn),inactive
9,Cc1cc2occ(CC(=O)NNC(=O)c3ccccc3F)c2cc1C,inactive
10,COC(=O)c1c(NC(=O)CCCC(=O)O)sc2c1CCCCC2,inactive
11,O=C(CCCC(=O)N1CCN(c2cccc(Cl)c2)CC1)c1ccccc1,inactive
12,COc1cc(/C=N/NC(=O)c2cccnc2)ccc1OC(=O)c1cccc(Br)c1,inactive
13,CCNS(=O)(=O)c1ccc(CCC(=O)N2CCN(c3cc(Cl)ccc3C)CC2)cc1,11.6 µM (active)
14,Cc1ccc(C(=O)Nc2ncccc2C)cc1S(=O)(=O)N1CCOCC1,inactive
15,Cc1cc(-n2nc(C)cc2C)n2nc(C)c(-c3ccccc3)c2n1,inactive
16,CC(=O)Nc1ccc(S(=O)(=O)NCC(=O)OCC(=O)c2ccc[nH]2)cc1,inactive
17,CCCC(=O)Nc1nnc(-c2ccccc2)o1,inactive
18,Cc1ccc2nc(SCC(=O)Nc3cccc4ccccc34)nc(=O)n2c1,inactive
19,Cc1sc2ncnc(SCC(=O)Nc3ccc(CN4CCCC4)cc3)c2c1C,inactive
20,O=C(c1ccc(Cl)c(S(=O)(=O)N2CCCCCC2)c1)N1CCN(c2ccc(O)cc2)CC1,20.6 µM (active)
21,Cc1noc(C)c1C(=O)OCC(=O)/C=C1\N(C)c2ccccc2C1(C)C,inactive
22,COc1ccc(OC)c(Nc2nc3ccccc3n3cnnc23)c1,14.6 µM (active)
23,CC(C)(CNC(=O)Cc1ccc(Cl)cc1Cl)N1CCOCC1,inactive
24,CC(Sc1nnc(-c2ccccc2F)n1C1CC1)C(N)=O (stereo not drawn),inactive

row,SMILES,Potency
1,CCOC(=O)N1CCN(Cc2nnc(-c3ccccc3Cl)o2)CC1,inactive
2,CCOC(=O)c1ccc(N/C(=N/S(=O)(=O)c2ccccc2)c2ccccc2)cc1,inactive
3,O=C(CN1CCN(c2ccccn2)CC1)N1CCc2ccccc21,inactive
4,COc1cc2ccccc2cc1C(=O)N(CCN(C)C)c1nc2c(F)cccc2s1,inactive
5,COc1ccc(Cl)cc1NC(=O)CN(C)C(=O)c1cc(-c2cccs2)nn1-c1ccccc1,inactive
6,Cc1ccc(C(=O)OCC(=O)N2CC(C)CC(C)C2)cc1S(=O)(=O)N1CCCCC1 (stereo not drawn),inactive
7,CCc1ccc(Nc2n[n+](-c3ccccc3)c(-c3cccc(Cl)c3Cl)s2)cc1,inactive
8,COc1ccc(OC)c(C(C)NC(=S)Nc2ccc(S(=O)(=O)Nc3ncccn3)cc2)c1 (stereo not drawn),inactive
9,Cc1noc(C)c1C(=O)N1CCOCC1,inactive
10,Cc1cccc(NC(=O)N(Cc2cc3cc(C)cc(C)c3[nH]c2=O)CC2COCCO2)c1 (stereo not drawn),11.6 µM (active)
11,CCN(CC(=O)Nc1ccc(C)c(S(=O)(=O)N(C)C)c1)Cc1ccccc1,inactive
12,CC(C)(C)OC(=O)C1=C(CO)CS[C@@H]2[C@H](NC(=O)Cc3ccccc3)C(=O)N12,inactive
13,CCN(C(=O)CSc1nc2ccccc2n1CC)C1CCS(=O)(=O)C1 (stereo not drawn),inactive
14,COc1ccccc1N1CCN(C(=O)c2cc(-c3ccc(Cl)c(Cl)c3)on2)CC1,inactive
15,Cc1ccc([C@@H]2CC=C(C(=O)O)[C@H](c3cccc(Cl)c3)N2S(=O)(=O)c2ccc(C)cc2)cc1,inactive
16,COC(=O)c1ccc(CSc2ccc(S(=O)(=O)N3CCCCC3)cn2)cc1,inactive
17,CCc1ccc(NC(=O)CSc2nc3ccccc3c(=O)n2CCN2CCOCC2)cc1,23.1 µM (active)
18,O=C1C=C(c2cc(C(F)(F)F)cc(C(F)(F)F)c2)C[C@@H](c2ccc3c(c2)OCO3)C1,inactive
19,O=C(Nc1ccc(N2CCOCC2)c(Cl)c1)c1ccc(S(=O)(=O)N2CCOCC2)cc1,inactive
20,COc1ccccc1/C=C1\SC(=O)N(CCC(=O)N(C)C2CCS(=O)(=O)C2)C1=O (stereo not drawn),inactive
21,Cc1ccc(OCCC(=O)OCC(=O)N2c3ccccc3NC(=O)C2(C)C)cc1,inactive
22,CCS(=O)(=O)NCCc1ccc(OC)c(OC)c1,inactive
23,CC1(c2ccc3ccccc3c2)NC(=O)N(CC(N)=O)C1=O (stereo not drawn),inactive
24,CCOC(=O)c1c(C)[nH]c(C)c1S(=O)(=O)N(C)CC(=O)Nc1ccccc1C,inactive
